Experimental data published in PubChem BioAssay (Tox21).
Several values for one entry are separate records, joined by “and”; a condition that tells them apart may be missing. Equal values may be shown once. Results filed as inconclusive are left out. Where a call stands in place of a potency, no number is given. A structure can be active in one record and inactive in another. Activity calls are given as the source filed them. Calls follow the shape of the dose curve; as a rule, active = well fitted cell-killing curve with a large enough effect in the repeat runs; inconclusive = weak or mixed curves; inactive = flat fitted curve, though single readings scatter.

assay: qHTS RealTime-Glo MT Cell Viability Assay in HepG2 cells - 32 hour (AID 1224877); conditions: RealTime-Glo luminescence; series mostly up to 76.8 µM; activity change, negative = cytotoxic: at the top concentration; also: nearly all actives have a fitted effect of over 55% in size
Procedure, shortened: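 Cell number in HepG2 cultures estimated from NanoLuc luminescence generated by metabolic reduction of a prosubstrate by living cells. The homogeneous, nonlytic format allowed repeated reads at 0, 8, 16, 24, 32 and 40 h of compound exposure.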
Potency is read from the fitted curve at half-maximal effect.

| SMILES | Potency | activity change, negative = cytotoxic |
| --- | --- | --- |
| Cn1cnc([N+](=O)[O-])c1Sc1ncnc2nc[nH]c12 | inactive |  |
| Oc1ccc(O)cc1 | inactive |  |
| CC(CCC(=O)O)(c1ccc(O)cc1)c1ccc(O)cc1 | inactive |  |
| COc1ccc(OC)c(C(O)CNC(=O)CN)c1 (configuration not stated) | inactive |  |
| C#C[C@]1(O)CC[C@H]2[C@@H]3CCc4cc(OC)ccc4[C@H]3CC[C@@]21C | inactive |  |
| Nc1ccccc1N | inactive |  |
| c1ccc2c(c1)Oc1ccccc1S2 | inactive |  |
| Cc1c(OCC(F)(F)F)ccnc1CS(=O)c1nc2ccccc2[nH]1 (configuration not stated) | inactive |  |
| CC(=O)C1(C)CC2=C(CCCC2(C)C)CC1C (configuration not stated) | inactive |  |
| c1ccc2sc(SSN3CCOCC3)nc2c1 | inactive and 49 µM (active) |  |
| CCCCC(CC)COP(=O)(OCC(CC)CCCC)OCC(CC)CCCC (configuration not stated) | inactive |  |
| CCCC(=O)O | inactive |  |
| CCCCc1oc2ccccc2c1C(=O)c1cc(I)c(OCCN(CC)CC)c(I)c1 | 39.2 µM (active) and 23.9 µM (active) |  |
| CN(C)CCC=C1c2ccccc2CCc2ccccc21 | inactive and 49 µM (active) |  |
| CC(=O)Oc1ccccc1C(=O)Nc1ncc([N+](=O)[O-])s1 | inactive |  |
| O=C(c1ccccc1)c1ccccc1O | inactive |  |
| Cc1ccc2c(n1)Oc1ccc(C(C)C(=O)OCC(=O)N(C)C)cc1C2 (configuration not stated) | inactive |  |
| O=C(/C=C/C=C/c1ccc2c(c1)OCO2)N1CCCCC1 | inactive |  |
| O=CCc1ccccc1 | inactive |  |
| CN(C)CCN(Cc1cccs1)c1ccccn1 | inactive |  |
| CCCCOCCOCCOCCO | inactive |  |
| c1cc(N(CC2CO2)CC2CO2)ccc1OCC1CO1 (configuration not stated) |  | 0.517% (inactive) |
